For 41 molecules, GFP signal change (wild-type ribosome), OD600 change and RFP signal change results are on record in PubChem BioAssay AID720706 (Broad Institute, 2013).

The campaign covered roughly 350,000 compounds. About 5,500 (1.6%) were called active.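 Rule for the calls: active = significant combined selectivity score with lowered wild-type GFP, culture density cut under 30%, mutant RFP and density less affected; inactive = any of these conditions unmet.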 The full list was thinned out, with actives kept by preference.

The assay in a line: reduced GFP signal of wild-type E. coli, primary screen, bacterial rRNA inhibitor project, GFP/RFP fluorescence, OD600, single point (AID 720706). As to conditions: E. coli WT GFP vs humanized-ribosome RFP mutants, 24 h; GFP signal change (wild-type ribosome): stronger effect = lower value, DMSO median 0, no signal -100; OD600 change: measured here: OD600 growth, DMSO median 0, no signal -100; RFP signal change: measured here: RFP humanized mutant strains, DMSO median 0, no signal -100, concentration not given here.
Consider `C[C@H]1CN([C@@H](C)CO)C(=O)Cc2cc(NC(=O)C3CC3)ccc2O[C@H]1CN(C)S(=O)(=O)c1ccc(Cl)cc1`, for which the GFP signal change (wild-type ribosome) is -2.58% (inactive), the OD600 change came to -5.07% and the RFP signal change was 2.87%.

For `CCC(=O)N1CC(=O)N2[C@H](CO)[C@@H](c3ccc(-c4ccc(C(=O)N(C)C)cc4)cc3)[C@@H]2C1`, the GFP signal change (wild-type ribosome) is -0.311% (inactive), the OD600 change is -1.8% and the RFP signal change was found to be 0.455%.

With `CO[C@@H]1CN(C)C(=O)c2cc(NC(=O)Nc3ccc4c(c3)OCO4)ccc2OC[C@@H](C)NC[C@@H]1C`, the GFP signal change (wild-type ribosome) is 4.25% (inactive), the OD600 change amounted to 10.8% and the RFP signal change was -0.511%.

For the molecule `O=C(c1cccc(F)c1)N1CCN(c2ccc([N+](=O)[O-])c3cccnc23)CC1`, the GFP signal change (wild-type ribosome) is -17.8% (active), the OD600 change is -11% and the RFP signal change is 4.41%.

With `COc1ccc(N2CCN(C(=O)CCNC(=O)c3ccc(Br)cc3)CC2)cc1`, the GFP signal change (wild-type ribosome) was 4.67% (inactive), the OD600 change was found to be 3.67% and the RFP signal change is -1.33%.

As to `O=C(Cc1ccc(Cl)cc1)NC1CCS(=O)(=O)C1` (stereo not drawn), the GFP signal change (wild-type ribosome) is -9.2% (inactive), the OD600 change was 1.76% and the RFP signal change is 1.96%.

For the molecule `Oc1ccc(/C=N/N(Cc2ccccc2)c2ccccc2)cc1`, the GFP signal change (wild-type ribosome) is -13.9% (inactive), the OD600 change was -1.62% and the RFP signal change was 0.2%.

Take `Cc1cccc(-c2ccc([C@@H]3[C@@H](CO)N4CCCCN(S(=O)(=O)c5cccs5)C[C@H]34)cc2)c1`: the GFP signal change (wild-type ribosome) was -37.8% (active), the OD600 change is -24.1% and the RFP signal change worked out at -1.67%.

As to `COc1ccc(C2=NN(C(=O)c3ccccc3C(=O)O)C(c3ccccc3O)C2)cc1` (stereo not drawn), the GFP signal change (wild-type ribosome) was -9.01% (inactive), the OD600 change was -19.6% and the RFP signal change was -2.39%.

With `CCCNC(=O)N(C)C[C@@H]1Oc2ncc(-c3cccc(C#N)c3)cc2C(=O)N([C@@H](C)CO)C[C@@H]1C`, the GFP signal change (wild-type ribosome) was 5.65% (inactive), the OD600 change was 14.1% and the RFP signal change was found to be -4.23%.

On to `CCc1ccc2nc(N(CCCN(C)C)C(=O)c3ccc4c(c3)OCCO4)sc2c1`, for which the GFP signal change (wild-type ribosome) is -22.5% (active), the OD600 change is -7.47% and the RFP signal change is 6.9%.

On to `CCCC#Cc1cnc2c(c1)C(=O)N([C@H](C)CO)C[C@H](C)[C@H](CN(C)S(=O)(=O)c1cn(C)cn1)O2`, for which the GFP signal change (wild-type ribosome) was 7.7% (inactive), the OD600 change is 7.52% and the RFP signal change is -1.55%.

As to `C[C@@H]1CN([C@H](C)CO)C(=O)c2cc(NC(=O)Nc3ccccc3)ccc2O[C@@H](C)CCCCO[C@@H]1CN(C)S(=O)(=O)c1ccc(F)cc1`, the GFP signal change (wild-type ribosome) was 1.72% (inactive), the OD600 change was -2.21% and the RFP signal change was -3.62%.

For `C[C@@H]1CN([C@@H](C)CO)S(=O)(=O)c2ccc(-c3ccncc3)cc2O[C@@H]1CN(C)C(=O)C1CCC1`, the GFP signal change (wild-type ribosome) is -1.91% (inactive), the OD600 change was 0.625% and the RFP signal change amounted to -1.44%.

As to `CCCNC(=O)N1[C@H](CO)[C@@H]2c3ccccc3N(C(=O)C3CC3)C[C@@H]21`, the GFP signal change (wild-type ribosome) was 6.32% (inactive), the OD600 change was 5.65% and the RFP signal change worked out at 0.0995%.

As for `COc1ccccc1C(=O)NCCn1cc(SCC(=O)NCc2ccco2)c2ccccc21`, the GFP signal change (wild-type ribosome) was -24.1% (active), the OD600 change was -15.6% and the RFP signal change was 1.51%.

Turning to `CCc1cc2cc(OC)ccc2nc1SCC(=O)Nc1cc(OC)c(OC)cc1C(=O)O`, the GFP signal change (wild-type ribosome) is -19.8% (active), the OD600 change is -8.13% and the RFP signal change came out at -0.961%.

For `CCS(=O)(=O)N1Cc2cc(C(=O)N(C)C)nc(-c3cccc(-c4ccc(C#N)cc4)c3)c2[C@H]1CCO`, the GFP signal change (wild-type ribosome) is 1.6% (inactive), the OD600 change came to -8.16% and the RFP signal change amounted to 0.491%.

`O=[N+]([O-])c1cccc(/C([O-])=C(/C(=S)Nc2ccccc2F)[n+]2ccccc2)c1`: the GFP signal change (wild-type ribosome) is 4.97% (inactive), the OD600 change was 13.1% and the RFP signal change was 6.65%.

For `COc1ccc(-c2nn(-c3ccccc3)cc2/C=C\C(=O)N2CCOCC2)cc1[N+](=O)[O-]`, the GFP signal change (wild-type ribosome) was -3.42% (inactive), the OD600 change is 3.96% and the RFP signal change is -1.95%.

Turning to `CC(C)NC(=O)Nc1ccc2c(c1)CC(=O)N([C@@H](C)CO)C[C@@H](C)[C@H](CN(C)Cc1ccc(C(F)(F)F)cc1)O2`, the GFP signal change (wild-type ribosome) was 2.02% (inactive), the OD600 change is -34.5% and the RFP signal change turned out to be -0.097%.

Consider `CC1CCN(C(=S)c2ccc(-c3ccc(Cl)cc3Cl)o2)CC1`, for which the GFP signal change (wild-type ribosome) was -16.5% (inactive), the OD600 change was -16.4% and the RFP signal change is -6.12%.

Turning to `COC(=O)C[C@@H]1CC[C@@H]2[C@H](COc3ccc(NS(=O)(=O)c4ccccc4F)cc3C(=O)N2C)O1`, the GFP signal change (wild-type ribosome) was -1.08% (inactive), the OD600 change amounted to 1.69% and the RFP signal change worked out at 1.71%.

On to `Cc1ccc(S(=O)(=O)N2CC(=O)Nc3ccccc32)cc1C`, for which the GFP signal change (wild-type ribosome) was -32.4% (active), the OD600 change is -6.68% and the RFP signal change turned out to be 4.37%.

Regarding `COc1ccc2c3c(n(C)c2c1)[C@H](CO)N(C(=O)c1ccc(F)cc1)CC31CCN(C(C)=O)CC1`, the GFP signal change (wild-type ribosome) was -0.941% (inactive), the OD600 change is 9.11% and the RFP signal change was found to be -3.57%.

On to `COc1ccc2c3c(n(C)c2c1)[C@@H](CO)NCC31CCN(CC2CC2)CC1`, for which the GFP signal change (wild-type ribosome) was 8.18% (inactive), the OD600 change came to 22.6% and the RFP signal change was found to be -3.19%.

Regarding `Cc1ccc(C(=O)OCC(=O)N2CC(C)CC(C)C2)cc1S(=O)(=O)N1CCCCC1` (stereo not drawn), the GFP signal change (wild-type ribosome) was -26.5% (inactive), the OD600 change was -33.2% and the RFP signal change is -6.95%.

Take `O=C(/C=C/c1ccc(OCc2c(F)cccc2Cl)cc1)N1CCOCC1`: the GFP signal change (wild-type ribosome) is -49% (inactive), the OD600 change was -72.9% and the RFP signal change was -13.9%.

For `C[C@H]1CCCCO[C@H](CN(C)C(=O)Nc2ccccc2)[C@@H](C)CN([C@@H](C)CO)C(=O)c2cc(NC(=O)c3ccncc3)ccc2O1`, the GFP signal change (wild-type ribosome) was -0.767% (inactive), the OD600 change is -2.38% and the RFP signal change amounted to -0.401%.

In the case of `CCN(CC)CCN(C(=O)c1ccc2c(c1)CCCC2)c1nc2c(OC)cccc2s1`, the GFP signal change (wild-type ribosome) was -52.2% (inactive), the OD600 change was -75.4% and the RFP signal change amounted to -16.6%.

Regarding `C[C@@H]1CN([C@H](C)CO)C(=O)c2cccc(NC(=O)CCCCCC(=O)Nc3ccccc3N)c2O[C@H]1CN(C)CC1CCCCC1`, the GFP signal change (wild-type ribosome) was -16.1% (inactive), the OD600 change came out at -30.3% and the RFP signal change stood at -6.11%.

In the case of `COc1cccc(CNC(=O)[C@@H]2[C@@H](CO)[C@@H]3Cn4c(ccc(-c5ccncc5)c4=O)[C@H]2N3C(C)=O)c1`, the GFP signal change (wild-type ribosome) is 2.73% (inactive), the OD600 change was -2.66% and the RFP signal change is -0.658%.

Regarding `C[C@H]1CN(C)C(=O)c2cccc(N(C)C)c2O[C@@H]1CN(C)C`, the GFP signal change (wild-type ribosome) was -0.435% (inactive), the OD600 change is 5.4% and the RFP signal change was determined as -1.5%.

Regarding `Cc1ncoc1C(=O)NCCC(c1ccccc1)c1ccccc1`, the GFP signal change (wild-type ribosome) was -22.1% (active), the OD600 change was -9.13% and the RFP signal change was 0.235%.

For `CC(=O)NC(c1ccccc1)c1nc(-c2cccc(C(C)C)c2)cs1` (stereo not drawn), the GFP signal change (wild-type ribosome) is 2.35% (inactive), the OD600 change was -27.5% and the RFP signal change was 4.32%.

With `CC1CN(c2nc(Nc3ccccc3)nc(N)c2[N+](=O)[O-])CC(C)O1` (stereo not drawn), the GFP signal change (wild-type ribosome) was -35.4% (inactive), the OD600 change was -33.8% and the RFP signal change turned out to be -0.525%.

Regarding `O=C(Cc1ccc(Cl)cc1)NC(=S)Nc1ccccc1O`, the GFP signal change (wild-type ribosome) is 6.71% (inactive), the OD600 change worked out at -1.88% and the RFP signal change is 5.02%.

In the case of `O=C(NCc1nnnn1-c1ccc(Cl)cc1)c1ccc([N+](=O)[O-])o1`, the GFP signal change (wild-type ribosome) was -23% (active), the OD600 change is 2.62% and the RFP signal change came out at -4.79%.

Take `O=[N+]([O-])c1cc(C(F)(F)F)ccc1NCCc1ccncc1`: the GFP signal change (wild-type ribosome) is 1.68% (inactive), the OD600 change turned out to be 6.66% and the RFP signal change was determined as -1.21%.

As to `COc1ccc(CCNC(=O)Cc2ccc(C)cc2)cc1OC`, the GFP signal change (wild-type ribosome) is 1.64% (inactive), the OD600 change came to 11.3% and the RFP signal change is -4.01%.

With `COCC(=O)N1CCCCN2[C@H](C1)[C@@H](c1ccc(-c3ccccc3)cc1)[C@@H]2CO`, the GFP signal change (wild-type ribosome) is 2.96% (inactive), the OD600 change was -5.68% and the RFP signal change was 0.005%.
